Inconclusive results are not listed. Activity calls are given as the source filed them. The call rests on the fitted dose curve; in most records, active means well fitted curve in the direction sought with a large enough effect in the repeat runs; inconclusive means weak or mixed curves; inactive means no such curve, though single readings can be large; an effect the other way counts as inactive or inconclusive.
What was measured:
[1] = A CellTox Green Cytotoxicity Assay to monitor cytotoxicity in HEK293 cells - 40 hour (AID 1224871); further: nearly all actives have a fitted effect of over 45% in size
Method in brief: (§1)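 Homogeneous no-lysis format: HEK293 cell suspension mixed with CellTox Green reagent, seeded, incubated 5 h at 37 C/5% CO2, then dosed by pintool with compound in DMSO.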

[2] = qHTS RealTime-Glo MT Cell Viability Assay in HEK293 cells - 16 hour (AID 1224872); further: top concentration of the series differs between compounds; nearly all actives have a fitted effect of over 50% in size
Method in brief: (§2)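 Assay medium contained NanoLuc luciferase plus cell-permeant prosubstrate, added with HEK293 cells at 600 cells/well. After 5 h at 37 C/5% CO2 compounds were added; plates stayed at 37 C for 40 h with serial luminescence reads.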

[3] = qHTS RealTime-Glo MT Cell Viability Assay in HepG2 cells - 8 hour (AID 1224873); further: nearly all actives have a fitted effect of over 55% in size
Method in brief: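 HepG2 cells mixed with RealTime-Glo MT reagents (NanoLuc plus cell-permeant prosubstrate) were seeded at 600 cells/well, incubated 5 h at 37 C/5% CO2, then pinned with compounds in DMSO; nonlytic luminescence tracked viability during 40 h treatment.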

[4] = qHTS RealTime-Glo MT Cell Viability Assay in HEK293 cells - 40 hour (AID 1224874); conditions: RealTime-Glo luminescence; max response: hits give low values; further: nearly all actives have a fitted effect of over 50% in size
Method in brief: (§3)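 Measured as luminescence from the same continuously cultured HEK293 wells at successive time points (0, 8, 16, 24, 32, 40 h) after compound addition. Reagent present from seeding; dosing at 5 h; incubation 37 C.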

[5] = A CellTox Green Cytotoxicity Assay to monitor cytotoxicity in HEK293 cells - 24 hour (AID 1224875); further: series mostly up to about 77 µM; nearly all actives have a fitted effect of over 45% in size
Method in brief: as §1

[6] = A CellTox Green Cytotoxicity Assay to monitor cytotoxicity in HepG2 cells - 16 hour (AID 1224876); further: nearly all actives have a fitted effect of over 45% in size
Method in brief: (§4)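 Fluorescent DNA-binding dye, 600 HepG2 cells/well, 5 h preincubation then compound in DMSO; same plates read at 0–40 h, 37 C.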

[7] = qHTS RealTime-Glo MT Cell Viability Assay in HepG2 cells - 32 hour (AID 1224877); further: nearly all actives have a fitted effect of over 55% in size
Method in brief: (§5)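 qHTS, HepG2, 600 cells/well, RealTime-Glo (NanoLuc + prosubstrate) added with cells; 5 h preincubation; DMSO compound addition; 37 C; luminescence at 0/8/16/24/32/40 h.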

[8] = A CellTox Green Cytotoxicity Assay to monitor cytotoxicity in HepG2 cells - 24 hour (AID 1224878); further: nearly all actives have a fitted effect of over 45% in size
Method in brief: as §4

[9] = A CellTox Green Cytotoxicity Assay to monitor cytotoxicity in HepG2 cells - 40 hour (AID 1224879); further: nearly all actives have a fitted effect of over 40% in size
Method in brief: as §4

[10] = qHTS RealTime-Glo MT Cell Viability Assay in HEK293 cells - 0 hour (AID 1224880)
Method in brief: as §3

[11] = A CellTox Green Cytotoxicity Assay to monitor cytotoxicity in HEK293 cells - 32 hour (AID 1224881); further: nearly all actives have a fitted effect of over 40% in size
Method in brief: as §1

[12] = A CellTox Green Cytotoxicity Assay to monitor cytotoxicity in HepG2 cells - 0 hour (AID 1224882); further: nearly all actives have a fitted effect of over 35% in size
Method in brief: as §4

[13] = A CellTox Green Cytotoxicity Assay to monitor cytotoxicity in HEK293 cells - 8 hour (AID 1224884); further: nearly all actives have a fitted effect of over 35% in size
Method in brief: as §1

[14] = qHTS RealTime-Glo MT Cell Viability Assay in HepG2 cells - 16 hour (AID 1224885); further: nearly all actives have a fitted effect of over 50% in size
Method in brief: as §5

[15] = qHTS RealTime-Glo MT Cell Viability Assay in HEK293 cells - 24 hour (AID 1224886); further: top concentration of the series differs between compounds; nearly all actives have a fitted effect of over 50% in size
Method in brief: as §2

[16] = qHTS RealTime-Glo MT Cell Viability Assay in HEK293 cells - 8 hour (AID 1224887)
Method in brief: as §3

[17] = A CellTox Green Cytotoxicity Assay to monitor cytotoxicity in HEK293 cells - 16 hour (AID 1224888); further: nearly all actives have a fitted effect of over 35% in size
Method in brief: as §1

[18] = qHTS RealTime-Glo MT Cell Viability Assay in HepG2 cells - 0 hour (AID 1224889); further: nearly all actives have a fitted effect of over 50% in size
Method in brief: as §5

[19] = A CellTox Green Cytotoxicity Assay to monitor cytotoxicity in HepG2 cells - 8 hour (AID 1224890); further: nearly all actives have a fitted effect of over 45% in size
Method in brief: as §4

[20] = A CellTox Green Cytotoxicity Assay to monitor cytotoxicity in HepG2 cells - 32 hour (AID 1224883); further: nearly all actives have a fitted effect of over 50% in size
Method in brief: as §4
On the % scale 0 is the no-effect control and ±100 the full control effect.

CO[Si](C)(OC)c1ccccc1
inactive: Potency [1] | Potency [2] | outcome [3] | max response [4] -2.44% | outcome [5] | outcome [6] | Potency [7] | outcome [8] | Potency [9] | Potency [10] | outcome [11] | Potency [12] | outcome [13] | outcome [14] | Potency [15] | Potency [16] | outcome [17] | Potency [18] | outcome [19]

CC1(C)OC[C@@H](COC(=O)CCc2ccc(OC[C@@H](O)CNCCNC(=O)N3CCOCC3)cc2)O1
inactive: Potency [1] | Potency [2] | outcome [3] | max response [4] 4.31% | outcome [5] | outcome [6] | Potency [7] | outcome [8] | Potency [9] | Potency [10] | outcome [11] | Potency [12] | outcome [13] | outcome [14] | Potency [15] | Potency [16] | outcome [17] | Potency [18] | outcome [19]

CCC(C)(CN(C)C)OC(=O)c1ccccc1 (stereo not given)
inactive: Potency [1] | Potency [2] | outcome [3] | max response [4] 12.1% | outcome [5] | outcome [6] | Potency [7] | outcome [8] | Potency [9] | Potency [10] | outcome [11] | Potency [12] | Potency [20] | outcome [13] | outcome [14] | Potency [15] | Potency [16] | outcome [17] | outcome [19]

O=[N+]([O-])c1ccc(/C=N\O)o1
inactive: Potency [1] | Potency [2] | outcome [3] | max response [4] 4.52% | outcome [5] | outcome [6] | Potency [7] | outcome [8] | Potency [9] | Potency [10] | outcome [11] | Potency [12] | Potency [20] | outcome [13] | outcome [14] | Potency [15] | Potency [16] | outcome [17] | outcome [19]

CCN1CCOCC1
inactive: Potency [1] | Potency [2] | outcome [3] | max response [4] -0.712% | outcome [5] | outcome [6] | Potency [7] | outcome [8] | Potency [9] | Potency [10] | outcome [11] | Potency [12] | outcome [13] | outcome [14] | Potency [15] | Potency [16] | outcome [17] | Potency [18] | outcome [19]

[O-][n+]1cccc(CO)c1
inactive: Potency [1] | Potency [2] | outcome [3] | max response [4] 8.89% | outcome [5] | outcome [6] | Potency [7] | Potency [9] | Potency [10] | outcome [11] | Potency [12] | Potency [20] | outcome [13] | outcome [14] | Potency [15] | Potency [16] | outcome [17] | Potency [18] | outcome [19]

CCCCc1nc(Cl)c(CO)n1Cc1ccc(-c2ccccc2-c2nn[nH]n2)cc1
inactive: Potency [1] | Potency [2] | outcome [3] | max response [4] -16.9% | outcome [5] | outcome [6] | Potency [7] | Potency [9] | outcome [11] | Potency [12] | Potency [20] | outcome [13] | outcome [14] | Potency [15] | Potency [16] | outcome [17] | Potency [18]

C=C[Si](OC(C)=O)(OC(C)=O)OC(C)=O
inactive: Potency [1] | Potency [2] | outcome [3] | max response [4] 4.65% | outcome [5] | outcome [6] | Potency [7] | Potency [9] | Potency [10] | outcome [11] | Potency [12] | Potency [20] | outcome [13] | outcome [14] | Potency [15] | Potency [16] | outcome [17] | outcome [19]

CCCCN1C=CN(C)C1
inactive: cytotoxicity increase [1] -12.1% [at 15.8 µM] | activity change, negative = cytotoxicity [2] 5.82% [at 15.8 µM] | viability change, negative = cytotoxic [3] 2.13% [at 15.8 µM] | max response [4] 9.09% | activity change [5] -7.42% [at 15.8 µM] | cytotoxicity increase [6] -14.5% [at 15.8 µM] | activity change, negative = cytotoxic [7] -0.21% [at 15.8 µM] | cytotoxicity increase [9] -22.4% [at 15.8 µM] | activity change, negative = cytotoxicity [10] 0.0716% [at 15.8 µM] | cytotoxicity increase [11] -9.11% [at 15.8 µM] | cytotoxicity [12] -12.1% [at 15.8 µM] | cytotoxicity increase [20] -19.6% [at 15.8 µM] | cytotoxicity increase [13] -6.47% [at 15.8 µM] | activity change, negative = cytotoxic [14] 3.26% [at 15.8 µM] | activity change, negative = cytotoxicity [15] 9.28% [at 15.8 µM] | activity change, negative = cytotoxicity [16] 5.36% [at 15.8 µM] | activity change [17] -9.59% [at 15.8 µM] | activity change, negative = cytotoxicity [18] 0.175% [at 15.8 µM] | cytotoxicity increase [19] -8.5% [at 15.8 µM]

CC1=NS(=O)(=O)c2cc(Cl)ccc2N1
inactive: Potency [1] | Potency [2] | outcome [3] | max response [4] 2.07% | outcome [5] | outcome [6] | Potency [7] | Potency [9] | Potency [10] | outcome [11] | Potency [12] | outcome [13] | outcome [14] | Potency [15] | Potency [16] | outcome [17] | Potency [18] | outcome [19]

CC(=O)Nc1ccc(OCC(O)CNC(C)C)cc1 (stereo not given)
inactive: Potency [1] | Potency [2] | outcome [3] | max response [4] -1.7% | outcome [5] | outcome [6] | Potency [7] | outcome [8] | Potency [9] | outcome [11] | Potency [12] | Potency [20] | outcome [13] | outcome [14] | Potency [15] | outcome [17] | Potency [18] | outcome [19]

COc1c(N2CCNC(C)C2)c(F)cc2c(=O)c(C(=O)O)cn(C3CC3)c12 (stereo not given)
inactive: Potency [1] | Potency [2] | outcome [3] | max response [4] 14% | outcome [5] | outcome [6] | Potency [7] | Potency [9] | Potency [10] | outcome [11] | Potency [12] | Potency [20] | outcome [13] | outcome [14] | Potency [15] | Potency [16] | outcome [17] | Potency [18] | outcome [19]

CC(C)(C)C(=O)c1ccccc1
inactive: Potency [1] | Potency [2] | outcome [3] | max response [4] 0.84% | outcome [5] | outcome [6] | Potency [7] | Potency [9] | Potency [10] | outcome [11] | Potency [12] | outcome [13] | outcome [14] | Potency [15] | Potency [16] | outcome [17] | Potency [18]
